What all share (assay): universal protein binding microarray (PBM); transcription factors of Arabidopsis thaliana; high values mean tight binding
One assay deals with T1, GST-ANAC092(1-176) (Arabidopsis thaliana, UniProt Q9FKA0 1-176).
T1 sequence: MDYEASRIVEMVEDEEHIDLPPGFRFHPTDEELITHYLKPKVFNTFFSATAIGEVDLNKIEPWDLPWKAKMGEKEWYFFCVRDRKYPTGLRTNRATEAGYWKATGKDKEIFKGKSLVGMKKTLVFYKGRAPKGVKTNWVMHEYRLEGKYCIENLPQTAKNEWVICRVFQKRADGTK
The note with it: protein: recombinant; tags: GST; chain copies: 2; dsDNA, one strand shown. The procedure, abridged:
(§1)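 Binding is expressed as the normalised enrichment score (E-score). Proteins carrying a GST tag, whether NAC-domain, full-length or DNA-binding-domain forms, were induced in cells, and zinc acetate was added for zinc-finger proteins. After purification on glutathione–Sepharose 4B and quantification by A280 or anti-GST western blot, each was applied in duplicate at 200 to 500 nM final to custom all-10-mer Agilent 4 × 180K arrays made double-stranded by primer extension. Gapped and ungapped 8-mers were scored.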

For the next assay, the target named is GST-NTL6(1-168) (Arabidopsis thaliana, UniProt Q9SCK6 1-168). To be noted: protein: recombinant; tags: GST; chain copies: 2; dsDNA, one strand shown. The procedure, abridged: as §1
GST-NTL6(1-168), sequence (Q9SCK6 1-168): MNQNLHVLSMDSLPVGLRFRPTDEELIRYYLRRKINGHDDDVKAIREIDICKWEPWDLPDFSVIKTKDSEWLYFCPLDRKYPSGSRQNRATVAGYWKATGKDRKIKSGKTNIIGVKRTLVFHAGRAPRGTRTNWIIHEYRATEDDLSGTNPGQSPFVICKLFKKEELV
A further assay has as its target T2, GST-ANAC019 NAC domain (Arabidopsis thaliana, UniProt Q9C932 14-162).
T2 sequence: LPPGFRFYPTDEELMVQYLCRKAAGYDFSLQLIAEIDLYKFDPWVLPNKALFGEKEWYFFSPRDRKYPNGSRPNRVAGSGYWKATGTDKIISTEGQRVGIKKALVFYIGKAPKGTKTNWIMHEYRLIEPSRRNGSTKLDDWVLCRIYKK
The note with it: protein: recombinant; tags: GST; chain copies: 2; dsDNA, one strand shown. The procedure, abridged: as §1

Another assay addresses T3, GST-ANAC055(1-171) (Arabidopsis thaliana, UniProt Q9LDY8 1-171).
T3 sequence: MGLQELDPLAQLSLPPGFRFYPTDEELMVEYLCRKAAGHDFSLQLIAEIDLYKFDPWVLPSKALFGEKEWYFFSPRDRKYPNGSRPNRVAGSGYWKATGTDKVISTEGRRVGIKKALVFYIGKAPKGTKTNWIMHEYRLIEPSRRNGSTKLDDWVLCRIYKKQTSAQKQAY
To be noted: protein: recombinant; tags: GST; chain copies: 2; dsDNA, one strand shown. The procedure, abridged:
as §1

The target in a further assay is T4, GST-ATAF1 NAC domain (Arabidopsis thaliana, UniProt Q39013 7-158).
T4 sequence: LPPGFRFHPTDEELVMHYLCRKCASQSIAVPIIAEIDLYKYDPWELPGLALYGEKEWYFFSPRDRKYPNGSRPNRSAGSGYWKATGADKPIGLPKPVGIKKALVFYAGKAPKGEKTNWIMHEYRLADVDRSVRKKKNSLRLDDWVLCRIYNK
The note with it: protein: recombinant; tags: GST; chain copies: 2; dsDNA, one strand shown. The essentials:
as §1

Assay [1] addresses T5, GST-ANAC092(1-285) full length (Arabidopsis thaliana, UniProt Q9FKA0 1-285).
T5 sequence: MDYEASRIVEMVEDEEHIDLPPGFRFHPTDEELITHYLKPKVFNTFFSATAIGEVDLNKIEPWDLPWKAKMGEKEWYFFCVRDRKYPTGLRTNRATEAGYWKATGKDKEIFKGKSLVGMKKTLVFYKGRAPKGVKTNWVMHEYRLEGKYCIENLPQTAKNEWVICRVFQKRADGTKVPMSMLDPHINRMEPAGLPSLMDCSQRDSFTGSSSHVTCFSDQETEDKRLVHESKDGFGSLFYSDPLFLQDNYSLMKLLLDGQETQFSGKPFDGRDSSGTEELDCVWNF
To be noted: protein: recombinant; tags: GST; chain copies: 2; dsDNA, one strand shown. The procedure, abridged: as §1

The target of the next assay is T6, GST-NAP(1-166) (Arabidopsis thaliana, UniProt O49255 1-166).
T6 sequence: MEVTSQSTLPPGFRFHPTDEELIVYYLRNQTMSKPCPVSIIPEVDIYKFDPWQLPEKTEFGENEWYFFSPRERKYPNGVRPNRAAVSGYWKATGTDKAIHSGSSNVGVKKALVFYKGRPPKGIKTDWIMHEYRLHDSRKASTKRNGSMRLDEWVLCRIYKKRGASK
To be noted: protein: recombinant; tags: GST; chain copies: 2; dsDNA, one strand shown. The essentials: as §1

Another assay has as its target T7, GST-NST2(1-184) (Arabidopsis thaliana, UniProt Q9M274 1-184).
T7 sequence: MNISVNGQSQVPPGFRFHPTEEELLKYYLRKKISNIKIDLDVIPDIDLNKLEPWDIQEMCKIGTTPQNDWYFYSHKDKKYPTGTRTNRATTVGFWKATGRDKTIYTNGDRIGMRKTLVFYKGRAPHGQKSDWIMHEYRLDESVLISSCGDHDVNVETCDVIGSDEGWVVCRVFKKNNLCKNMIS
To be noted: protein: recombinant; tags: GST; chain copies: 2; dsDNA, one strand shown. The procedure, abridged: as §1

A further assay has as its target T8, GST-SND1(1-203) (Arabidopsis thaliana, UniProt Q9LPI7 1-203).
T8 sequence: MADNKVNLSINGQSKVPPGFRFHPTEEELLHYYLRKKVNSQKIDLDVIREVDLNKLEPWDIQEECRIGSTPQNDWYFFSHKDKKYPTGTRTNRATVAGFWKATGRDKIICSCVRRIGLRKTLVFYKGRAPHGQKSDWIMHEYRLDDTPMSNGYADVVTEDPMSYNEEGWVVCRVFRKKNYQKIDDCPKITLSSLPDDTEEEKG
The note with it: protein: recombinant; tags: GST; chain copies: 2; dsDNA, one strand shown. The essentials:
as §1

The target in another assay is T9, GST-VND3 NAC domain (Arabidopsis thaliana, UniProt Q9FH59 12-162).
T9 sequence: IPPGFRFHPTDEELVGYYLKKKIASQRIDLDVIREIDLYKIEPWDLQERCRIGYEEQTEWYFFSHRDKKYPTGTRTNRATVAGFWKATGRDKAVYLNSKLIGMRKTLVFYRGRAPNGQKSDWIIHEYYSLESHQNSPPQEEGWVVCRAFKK
To be noted: protein: recombinant; tags: GST; chain copies: 2; dsDNA, one strand shown. The procedure, abridged:
as §1

Another assay concerns the target T10, GST-VND7 NAC domain (Arabidopsis thaliana, UniProt Q9C8W9 9-158).
T10 sequence: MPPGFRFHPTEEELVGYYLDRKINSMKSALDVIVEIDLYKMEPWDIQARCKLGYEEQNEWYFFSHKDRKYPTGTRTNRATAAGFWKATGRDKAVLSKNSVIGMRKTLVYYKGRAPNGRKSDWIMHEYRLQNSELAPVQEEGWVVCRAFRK
To be noted: protein: recombinant; tags: GST; chain copies: 2; dsDNA, one strand shown. The essentials: as §1

A further assay deals with T11, GST-NTL8 NAC domain (Arabidopsis thaliana, UniProt Q9XIN7 14-156).
T11 sequence: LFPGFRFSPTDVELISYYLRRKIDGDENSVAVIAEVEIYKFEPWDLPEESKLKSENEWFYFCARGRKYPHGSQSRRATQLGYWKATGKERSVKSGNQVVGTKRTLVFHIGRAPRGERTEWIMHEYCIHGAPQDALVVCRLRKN
The note with it: protein: recombinant; tags: GST; chain copies: 2; dsDNA, one strand shown. The essentials: as §1

The next assay has as its target GST-WRKY1(266-371) (Arabidopsis thaliana, UniProt Q9SI37 266-371). The note with it: protein: recombinant; tags: GST; dsDNA, one strand shown. The procedure, abridged: as §1

GST-WRKY1(266-371), sequence (Q9SI37 266-371): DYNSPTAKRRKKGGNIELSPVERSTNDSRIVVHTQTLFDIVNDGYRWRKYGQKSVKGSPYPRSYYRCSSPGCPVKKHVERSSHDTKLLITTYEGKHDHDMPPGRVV

For the sequence TACACGCA, the binding signal came to 0.467 E-score with GST-ANAC092(1-176); 0.0803 E-score with GST-NTL6(1-168); 0.415 E-score with GST-ANAC019 NAC domain; 0.382 E-score in the assay with GST-ANAC055(1-171); 0.369 E-score in the assay with GST-ATAF1 NAC domain; 0.463 E-score in assay [1]. The binding signal in the assay with GST-NAP(1-166) came out at 0.375 E-score; with GST-NST2(1-184), 0.363 E-score; with GST-SND1(1-203), 0.385 E-score; in the assay with GST-VND3 NAC domain, 0.404 E-score; with GST-VND7 NAC domain, 0.385 E-score.
As to TGACGTAA, the binding signal is 0.449 E-score with GST-ANAC092(1-176); 0.368 E-score with GST-ANAC019 NAC domain; 0.364 E-score with GST-ANAC055(1-171); 0.407 E-score in the assay with GST-ATAF1 NAC domain; 0.441 E-score in assay [1]; 0.389 E-score in the assay with GST-NAP(1-166). The binding signal with GST-NST2(1-184) worked out at 0.385 E-score; in the assay with GST-NTL8 NAC domain it was 0.0784 E-score; with GST-SND1(1-203), 0.482 E-score; with GST-VND3 NAC domain, 0.406 E-score; with GST-VND7 NAC domain, 0.392 E-score; with GST-WRKY1(266-371) it was 0.178 E-score.
Turning to ATTGCGTG, the binding signal with GST-ANAC092(1-176) came out at 0.494 E-score; in the assay with GST-ANAC019 NAC domain it was 0.466 E-score; in the assay with GST-ANAC055(1-171) it was 0.452 E-score; with GST-ATAF1 NAC domain, 0.355 E-score; in assay [1], 0.494 E-score; with GST-NAP(1-166), 0.458 E-score. Besides, the binding signal with GST-NST2(1-184) turned out to be 0.459 E-score; with GST-NTL8 NAC domain it was 0.188 E-score; in the assay with GST-SND1(1-203), 0.471 E-score; with GST-VND3 NAC domain, 0.441 E-score; with GST-VND7 NAC domain, 0.46 E-score; in the assay with GST-WRKY1(266-371) it was 0.0947 E-score.
With ATACGTCA, the binding signal in the assay with GST-ANAC092(1-176) came to 0.412 E-score; with GST-ANAC019 NAC domain it was 0.251 E-score; in the assay with GST-ANAC055(1-171), 0.267 E-score; in the assay with GST-ATAF1 NAC domain, 0.345 E-score; in [1], 0.435 E-score; in the assay with GST-NAP(1-166) it was 0.373 E-score. Also, the binding signal with GST-NST2(1-184) was 0.183 E-score; in the assay with GST-SND1(1-203), 0.298 E-score; in the assay with GST-VND3 NAC domain, 0.337 E-score; in the assay with GST-VND7 NAC domain, 0.322 E-score; with GST-WRKY1(266-371), 0.196 E-score.
As to GACGTCAA, the binding signal with GST-ANAC092(1-176) was 0.16 E-score; with GST-ANAC055(1-171), 0.0759 E-score; with GST-ATAF1 NAC domain, 0.0728 E-score; in assay [1], 0.19 E-score; in the assay with GST-NAP(1-166), 0.122 E-score; with GST-NST2(1-184) it was 0.0988 E-score. For the same sequence, the binding signal in the assay with GST-SND1(1-203) turned out to be 0.139 E-score; in the assay with GST-VND3 NAC domain it was 0.126 E-score; with GST-VND7 NAC domain it was 0.0526 E-score; with GST-WRKY1(266-371) it was 0.436 E-score.
CGTGCACG: the binding signal with GST-ANAC092(1-176) was 0.354 E-score; with GST-ANAC019 NAC domain, 0.464 E-score; in the assay with GST-ANAC055(1-171), 0.424 E-score; with GST-ATAF1 NAC domain, 0.304 E-score; in assay [1] it was 0.418 E-score; with GST-NAP(1-166), 0.378 E-score. Further, the binding signal with GST-NST2(1-184) came out at 0.221 E-score; with GST-NTL8 NAC domain it was 0.0868 E-score; in the assay with GST-SND1(1-203) it was 0.0947 E-score; with GST-VND3 NAC domain, 0.426 E-score; with GST-VND7 NAC domain it was 0.391 E-score; in the assay with GST-WRKY1(266-371) it was 0.0812 E-score.
As to AGTCAAAA, the binding signal was 0.157 E-score with GST-ANAC092(1-176); 0.0721 E-score in the assay with GST-ANAC019 NAC domain; 0.234 E-score in the assay with GST-ATAF1 NAC domain; 0.0672 E-score in assay [1]; 0.111 E-score in the assay with GST-SND1(1-203); 0.104 E-score with GST-VND3 NAC domain. The binding signal was 0.0632 E-score with GST-VND7 NAC domain and 0.47 E-score with GST-WRKY1(266-371).

Values taken from paper PMC4081100, “A DNA-binding-site landscape and regulatory network analysis for NAC transcription factors in Arabidopsis thaliana”.
